Data from PubChem BioAssay (EPA / NIEHS).
Results filed as inconclusive are left out. Calls of active or inactive are those of the source. How the source made its calls, unless noted: active means hit-call score of the fitted dose curve at least 0.9, where 1 is the maximum; inactive means score below 0.9.

Key:
[1] = CCTE_Harrill_HTTr_Viability_MCF7: CCTE's 6-hour Cell Viability Assessment for the High-Throughput Transcriptomics (HTTr) Platform, in MCF-7 cells cultured in DMEM + 10% fetal bovine serum, Harrill Lab (AID 2284010)
Outline: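 MCF-7 cells in DMEM + 10% FBS, 384-well, exposed 6 h to an eight-point dilution series. Membrane integrity scored by high-content imaging of propidium iodide exclusion; bidirectional fit versus DMSO.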

[2] = CCTE_Harrill_HTTr_CellCount_MCF7: CCTE's Cell Proliferation Assessment for the High-Throughput Transcriptomics (HTTr) Platform, Harrill Lab (AID 2284012; active means hit-call score of the fitted dose curve at least 0.9, where 1 is the maximum;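 further: cells exposed to compound for six hours; intended direction is loss of nuclei count meaning fewer cells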)
Outline: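 MCF7 cells exposed 6 hours to an eight-point dilution series; Hoechst-stained nuclei counted by high-content imaging. Bidirectional curve fitting against DMSO baseline.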

[3] = CCTE_Shafer_MEA_acute_burst_duration_mean: CCTE's Neural Acute Assay for Mean Burst Duration, Shafer Lab (AID 2284014);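 further: hits are decreases in mean burst duration relative to DMSO controls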
Outline: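 Read-out is the per-well percent change in mean burst duration (first to last spike within a single-electrode burst) between 40-min recordings before and after compound. Cultures were primary rat cortical neurons on MEAs, dosed at 0.03-40 uM on DIV 13 or 15.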

[4] = CCTE_Shafer_MEA_acute_per_burst_spike_number_mean: CCTE's Neural Acute Assay for Average Number of Spikes Per Burst, Shafer Lab (AID 2284015);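 further: hits are decreases in mean spikes per burst versus baseline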
Outline: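 We recorded spontaneous network firing of rat cortical neurons for 40 min before and 40 min during exposure to compound at 0.03-40 uM, at 37 C. Spikes were detected adaptively at 8x rms noise, and the change in average spikes per burst was fitted against DMSO.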

[5] = CCTE_Shafer_MEA_acute_interburst_interval_mean: CCTE's Neural Acute Assay for Mean Interburst Interval, Shafer Lab (AID 2284016);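 further: percent change of mean interburst interval versus each well's own pre-dose baseline; curves fitted for decrease in interburst interval relative to DMSO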
Outline: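 MEA recording of spontaneous network bursting in primary rat cortical cultures; mean interburst interval was compared before and after a 40-min compound exposure (0.03-40 uM) and expressed as percent change, relative to DMSO.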

[6] = CCTE_Shafer_MEA_acute_burst_percentage_mean: CCTE's Neural Acute Assay for Percentage of Spikes in a Burst, Shafer Lab (AID 2284017)
Outline: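 Compounds were tested at 0.03-40 uM on primary rat cortical neuron networks grown over microelectrodes, with at least three wells per compound. Spontaneous firing was recorded for 40 min before and 40 min after dosing, and the change in burst percentage was computed per well.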

[7] = CCTE_Shafer_MEA_acute_burst_percentage_std: CCTE's Neural Acute Assay for Standard Deviation of Burst Percentage, Shafer Lab (AID 2284018);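 further: fitted in the negative direction so actives lower burst percentage SD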
Outline: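 Value is percent change from baseline in the across-electrode SD of spikes-in-bursts percentage, wells with >/= 10 active electrodes. Acute 40-min exposure to 0.03-40 uM on DIV 13 or 15 rat cortical cultures, recorded at 37 C after 40-min baseline.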

[8] = CCTE_Shafer_MEA_acute_per_network_burst_spike_number_mean: CCTE's Neural Acute Assay for Average Number of Spikes in a Network Burst, Shafer Lab (AID 2284019)
Outline: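 Read-out is mean spike count per network burst, taken as percent change between a 40-min pre-exposure and a 40-min post-exposure recording per well. Rat primary cortical neurons on MEAs at 37 C, DIV 13 or 15; compounds at 0.03-40 uM.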

[9] = CCTE_Shafer_MEA_acute_per_network_burst_electrodes_number_mean: CCTE's Neural Acute Assay for Mean Number of Electrodes in a Network Burst, Shafer Lab (AID 2284021);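 further: curves fitted for decreases only so hits reduce electrodes per burst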
Outline: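 Cultures of rat cortex neurons were exposed on DIV 13 or 15 to compounds at 0.03-40 uM in at least three wells each. Activity over 40 min before and 40 min after exposure at 37 C gave the percent change in electrodes per network burst.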

Measured: outcome

CC(C)(C)c1ccc(O)c(C(C)(C)C)c1
inactive: [1] | [2]

CCCCCCCCC(=O)O
inactive: [1] | [2]

CCCCCCCCCCCCCCCS(=O)(=O)Oc1ccccc1
not listed: [1] | [2]
inactive: all other assays above

CCC(C)(C)C1CCC(O)CC1 (stereo not drawn)
inactive: [1] | [2]
